Laboratory results: ChEMBL document CHEMBL1157539, “Thousands of chemical starting points for antimalarial lead identification” (Nature, 2010)

Tested on: HepG2
Test: GSK_TCMDC: Percent inhibition of human HepG2 cell line. Test compounds present at 10uM.
Assay type: functional

Structure (SMILES) | Inhibition
CCc1ccccc1N1CCN(CCCCNC(=O)c2ccc(NC(=O)c3ccc(Cl)cc3)cc2)CC1 | 21%
CCOc1cc(CC)ccc1C1CCN(CCCCNC(=O)c2ccc(NC(=O)c3ccc(Cl)cc3)cc2)CC1.Cl | 11%
Cc1ccc2[nH]c(-c3cc(-c4cccc(C#N)c4)cnc3N)nc2c1.O=C(O)C(F)(F)F | 40%
O=C(Nc1cccc(-c2cccc(-c3nc4cc(C(F)(F)F)ccc4[nH]3)c2)c1)Nc1ccc(F)c(F)c1F | 71%
CCOC(=O)NC1=NC(C)(C)N(OCc2cccc3c2ccc2ccccc23)C(NC(=O)OCC)=N1 | 3%
CCN(CC)CCN(Cc1ccc(-c2ccc(C(F)(F)F)cc2)cc1)C(=O)Cn1c(CCc2cccc(F)c2F)nc(=O)c2cc(F)c(F)cc21.O=C(O)C(O)C(O)C(=O)O | 41%
COc1ccc(Nc2ncc3c(-c4ccc(NC(=O)c5cccc(C(F)(F)F)c5)cc4)c[nH]c3n2)cc1OC | 26%
CCCCCCCCCc1c(C)[nH]c2ccccc2c1=O | 0%
Cc1ccc(C)c(Cn2c(N3CCC(C(=O)NCc4cccs4)CC3)nc3ccccc32)c1 | 0%
CCN(CC)CCOc1ccc(N(Cc2ccc(C(C)(C)C)cc2)C(=O)c2ccc(Cc3ccccc3)cc2)cc1OC.Cl | 5%
CN(C)Cc1ccc(-c2ccc(NC(=O)c3ccc4c(=O)n(Cc5ccoc5)cnc4c3)cc2)cc1 | 32%
Cc1ccc(Nc2nc(N/N=C/c3cc4c(cc3Br)OCO4)nc(Nc3ccc([N+](=O)[O-])cc3)n2)cc1C | 23%
Clc1ccc(-c2[nH]c3ccccc3c2CN2CCC(N3CCCCC3)CC2)cc1 | 5%
CN1CCC(c2c[nH]c3ccc(NC(=O)Nc4ccc(-c5ccncc5)cc4Cl)cc23)CC1 | 31%
O=C(NCCCCCN1CCC(c2c[nH]c3ccccc23)CC1)Nc1cccc(Br)c1 | 39%
CCCCCCN1CCC(NCc2cccc3ccccc23)CC1.O=C(O)C(F)(F)F | 21%
Cc1nc(O)c2c(ccc3ccc(CNc4ccc(C(=O)N[C@@H](CCC(=O)O)C(=O)O)cc4)cc32)n1 | 32%
COc1ccc(NC(=O)C2c3ccccc3C(=O)N(C3CCCC3)C2c2cccs2)c(OC)c1 (configuration not stated) | 3%
O=C(O)C(F)(F)F.O=[N+]([O-])c1cccc(CNCC2CCN(CC3CCCCC3)CC2)c1 | 11%
Cc1cc(N[C@@H](CC(C)C)C(=O)NCCOc2ccccc2)nc(NCCc2ccc(F)cc2)n1.O=C(O)C(F)(F)F | 25%
COc1ccc(CN2CCCN(Cc3ccc(C(=O)Nc4ccc(Cl)cc4)cc3)CC2)cc1.O=C(O)C(F)(F)F | 46%
COc1cc(Nc2ccnc3cc(-c4nccs4)ccc23)ccc1OCCCc1nc2ccccc2[nH]1.Cl | 100%
O=C1SC(=Cc2ccc(O)c(O)c2)C(=O)N1c1ccccc1 | 12%
Clc1cc2c(Nc3ccc(Oc4ccccc4)cc3)ccnc2cc1-c1ccc(CNCCN2CCOCC2)o1 | 0%
CCOc1cc(C2C(C(=O)OC(C)C)=C(C)NC3=C2C(=O)CC(c2ccc(Cl)cc2)C3)ccc1OC(C)=O (configuration not stated) | 16%
Cc1nc(NC(=N)N)nc2cc3c(cc12)CCC3.Cl | 17%
COc1ccc(NC(=O)/C=C/c2ccc(-c3ccc(-c4noc(C)n4)cc3)cc2)cc1OCCN(C)C.O=C(O)C(=O)O | 14%
